Out of some 5,500 compounds screened, about 2,000 (36%) were called active. Another 18% or so got no clear call; they are omitted. Rule as the data show it: active = normalized growth mostly below about 0.91 (no sharp cut-off); inconclusive = no clear call, values can overlap the other calls; inactive = mostly above about 0.92. The list shows a part of the results.
Experiment: chemical genetic growth profiling, strain panel (AID 1159580);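 also: tested at 20 µM; growth read once vehicle control cultures reached saturation at 30 °C; 1 = growth at the plate median or of vehicle wells; lower values mean less growth of the strain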
Conditions: S. cerevisiae deletion strains, growth OD

Measured: normalized growth

CNCC[C@@H](Oc1ccccc1)c1ccccc1
inactive: locus YAL021C, strain ccr4, hits give low values 0.976 | locus YAL026C, strain drs2, hits give low values 0.961 | locus YAL030W, strain snc1, hits give low values 0.947 | locus YBL061C, strain skt5, hits give low values 0.98 | locus YBR009C, strain hhf1, hits give low values 0.974 | locus YBR023C, strain chs3, hits give low values 0.979 | locus YBR171W, strain sec66, hits give low values 0.979 | locus YBR231C, strain swc5, hits give low values 0.984 | locus YBR279W, strain paf1, hits give low values 0.982 | locus YCL011C, strain gbp2, hits give low values 0.975 | locus YCL016C, strain dcc1, hits give low values 0.979 | locus YCL061C, strain MRC1, hits give low values 0.982 | locus YCL069W, strain vba3, hits give low values 0.978 | locus YCR088W, strain abp1, hits give low values 0.983 | locus YDL005C, strain med2, hits give low values 0.983 | locus YDL040C, strain nat1, hits give low values 0.988 | locus YDR001C, strain nth1, hits give low values 0.974 | locus YDR069C, strain doa4, hits give low values 0.965 | locus YDR137W, strain rgp1, hits give low values 1.02 | locus YDR159W, strain sac3, hits give low values 0.944 | locus YDR195W, strain ref2 0.972 | locus YDR297W, strain sur2, hits give low values 0.98 | locus YDR334W, strain swr1, hits give low values 0.951 | locus YDR335W, strain msn5, hits give low values 0.965 | locus YDR392W, strain spt3, hits give low values 0.975 | locus YEL003W, strain gim4, hits give low values 0.973 | locus YEL037C, strain rad23, hits give low values 0.988 | locus YEL061C, strain CIN8 (second series), hits give low values 0.988 | locus YER015W, strain faa2, hits give low values 0.961 | locus YER016W, strain bim1, hits give low values 0.978 | locus YER111C, strain swi4, hits give low values 0.981 | locus YER155C, strain BEM2 (second series), hits give low values 0.978 | locus YFR010W, strain ubp6, hits give low values 0.964 | locus YGL167C, strain pmr1, hits give low values 0.977 | locus YGL173C, strain kem1, hits give low values 0.954 | locus YGL227W, strain vid30, hits give low values 0.97 | locus YGL240W, strain doc1, hits give low values 0.96 | locus YGL253W, strain hxk2, hits give low values 0.984 | locus YHR013C, strain ard1, hits give low values 0.973 | locus YHR027C, strain rpn1, hits give low values 0.946 | locus YHR030C, strain SLT2, hits give low values 1.01 | locus YHR079C, strain IRE1, hits give low values 0.995 | locus YHR142W, strain chs7, hits give low values 0.973 | locus YJL092W, strain hpr5, hits give low values 0.984 | locus YJL095W, strain BCK1 (second series), hits give low values 0.971 | locus YJL095W, strain BCK1, hits give low values 0.996 | locus YJL115W, strain asf1, hits give low values 0.957 | locus YJL129C, strain trk1, hits give low values 0.99 | locus YJL154C, strain vps35, hits give low values 0.97 | locus YJL164C, strain tpk1, hits give low values 0.987 | locus YJL166W, strain qcr8, hits give low values 0.976 | locus YJL187C, strain SWE1, hits give low values 0.98 | locus YJR066W, strain TOR1, hits give low values 0.946 | locus YKL160W, strain elf1, hits give low values 0.989 | locus YKR026C, strain gcn3, hits give low values 0.977 | locus YKR091W, strain srl3, hits give low values 0.988 | locus YLL001W, strain dnm1, hits give low values 0.988 | locus YLL026W, hits give low values 0.97 | locus YLL041C, strain sdh2, hits give low values 0.968 | locus YLR027C, strain aat2, hits give low values 0.962 | locus YLR113W, strain HOG1, hits give low values 0.965 | locus YLR221C, strain rsa3, hits give low values 0.976 | locus YLR258W, strain gsy2, hits give low values 0.981 | locus YLR262C, strain YPT6 (second series), hits give low values 0.982 | locus YLR320W, strain mms22, hits give low values 0.989 | locus YLR342W, strain FKS1, hits give low values 0.976 | locus YLR357W, strain rsc2, hits give low values 1.01 | locus YLR370C, strain arc18, hits give low values 0.981 | locus YLR384C, strain iki3, hits give low values 0.972 | locus YML120C, strain ndi1, hits give low values 0.983 | locus YMR058W, strain fet3, hits give low values 0.981 | locus YMR125W, strain sto1, hits give low values 0.979 | locus YMR129W, hits give low values 0.991 | locus YMR205C, strain PFK2, hits give low values 0.958 | locus YMR231W, strain pep5, hits give low values 0.984 | locus YNL071W, strain lat1, hits give low values 0.993 | locus YNL183C, strain NPR1, hits give low values 0.958 | locus YNL209W, strain ssb2, hits give low values 0.948 | locus YNL248C, strain rpa49, hits give low values 0.974 | locus YNL322C, strain KRE1 (second series), hits give low values 0.978 | locus YNR049C, strain mso1, hits give low values 0.969 | locus YOR001W, strain rrp6, hits give low values 0.972 | locus YOR070C, strain gyp1, hits give low values 0.989 | locus YOR080W, strain dia2, hits give low values 0.973 | locus YOR083W, strain WHI5, hits give low values 0.981 | locus YOR106W, strain vam3, hits give low values 0.972 | locus YOR231W, strain MKK1, hits give low values 1.01 | locus YOR265W, strain rbl2, hits give low values 0.98 | locus YOR270C, strain vph1, hits give low values 1.01 | locus YOR290C, strain snf2, hits give low values 0.974 | locus YPL051W, strain arl3, hits give low values 0.994 | locus YPL078C, strain atp4, hits give low values 0.984 | locus YPL106C, strain sse1, hits give low values 0.924 | locus YPL240C, strain hsp82, hits give low values 0.976 | locus YPL256C, strain CLN2, hits give low values 0.992

Source: PubChem BioAssay AID1159580 (chemical genetic matrix, 2015)
